From PMC7862700, “An all-to-all approach to the identification of sequence-specific readers for epigenetic DNA modifications on cytosine”

Experiments:
Assay in all cases: DAPPL (digital affinity profiling via proximity ligation, sequencing); 10 mM Tris-HCl pH 7.5, 50 mM NaCl, 1 mM DTT, 4% glycerol, room temperature, 30 min; GST-TFs on glutathione beads, 16-mer random dsDNA library, 0.1% formaldehyde crosslink after washing; high values mean tight binding
Conditions in all cases: protein: recombinant; tags: N-terminal GST; dsDNA, one strand shown
[1] = target: T1, ELK1 (Homo sapiens, UniProt P19419 1-428)
T1 sequence: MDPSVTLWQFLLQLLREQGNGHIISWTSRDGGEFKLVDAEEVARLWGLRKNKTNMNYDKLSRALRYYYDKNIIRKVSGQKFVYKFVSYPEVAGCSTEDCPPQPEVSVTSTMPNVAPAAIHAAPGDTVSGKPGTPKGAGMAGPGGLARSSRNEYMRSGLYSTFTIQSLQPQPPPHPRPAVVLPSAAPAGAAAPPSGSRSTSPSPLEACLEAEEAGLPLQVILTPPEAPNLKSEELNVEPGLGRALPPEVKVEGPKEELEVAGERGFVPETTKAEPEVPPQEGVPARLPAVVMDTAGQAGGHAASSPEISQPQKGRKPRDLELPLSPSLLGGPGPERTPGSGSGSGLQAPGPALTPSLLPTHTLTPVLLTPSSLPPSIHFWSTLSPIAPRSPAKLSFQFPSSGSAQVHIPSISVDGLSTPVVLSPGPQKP
How it was run: (§1)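 Pools were built from human transcription factors expressed in yeast as GST fusions, captured on glutathione beads and DNA-barcoded, along with a tag-only sample. Incubation with 200 nmole of a 16-mer random double-stranded DNA library lasted 30 min at room temperature in Tris/NaCl/DTT/glycerol buffer, and was followed by washing, 0.1% formaldehyde crosslinking, proximity ligation, PCR amplification and Illumina NextSeq500 sequencing. Binding signal is the quotient of each hexamer's read frequency for a factor and its frequency for the tag-only sample.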

[2] = target: ELF1 (Homo sapiens, UniProt P32519 1-619)
How it was run: as §1

[3] = target: ETV5 (Homo sapiens, UniProt P41161 1-510)
How it was run: as §1

[4] = target: T2, ELK4 (Homo sapiens, UniProt P28324-2 1-405)
T2 sequence: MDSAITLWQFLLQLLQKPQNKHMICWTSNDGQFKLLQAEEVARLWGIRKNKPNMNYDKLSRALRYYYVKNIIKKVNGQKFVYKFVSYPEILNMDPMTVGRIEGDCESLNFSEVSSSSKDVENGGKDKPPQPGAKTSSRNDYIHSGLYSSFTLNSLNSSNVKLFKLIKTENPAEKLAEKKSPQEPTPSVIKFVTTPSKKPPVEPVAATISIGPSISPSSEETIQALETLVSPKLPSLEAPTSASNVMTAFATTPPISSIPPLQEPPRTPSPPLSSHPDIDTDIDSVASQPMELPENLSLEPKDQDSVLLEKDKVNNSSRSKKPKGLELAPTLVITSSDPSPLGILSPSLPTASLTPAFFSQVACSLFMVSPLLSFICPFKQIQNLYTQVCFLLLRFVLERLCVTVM
How it was run: as §1

[5] = target: ETV1 (Homo sapiens, UniProt P50549 1-477)
How it was run: as §1

[6] = target: T3, ERF (Homo sapiens, UniProt P50548 1-548)
T3 sequence: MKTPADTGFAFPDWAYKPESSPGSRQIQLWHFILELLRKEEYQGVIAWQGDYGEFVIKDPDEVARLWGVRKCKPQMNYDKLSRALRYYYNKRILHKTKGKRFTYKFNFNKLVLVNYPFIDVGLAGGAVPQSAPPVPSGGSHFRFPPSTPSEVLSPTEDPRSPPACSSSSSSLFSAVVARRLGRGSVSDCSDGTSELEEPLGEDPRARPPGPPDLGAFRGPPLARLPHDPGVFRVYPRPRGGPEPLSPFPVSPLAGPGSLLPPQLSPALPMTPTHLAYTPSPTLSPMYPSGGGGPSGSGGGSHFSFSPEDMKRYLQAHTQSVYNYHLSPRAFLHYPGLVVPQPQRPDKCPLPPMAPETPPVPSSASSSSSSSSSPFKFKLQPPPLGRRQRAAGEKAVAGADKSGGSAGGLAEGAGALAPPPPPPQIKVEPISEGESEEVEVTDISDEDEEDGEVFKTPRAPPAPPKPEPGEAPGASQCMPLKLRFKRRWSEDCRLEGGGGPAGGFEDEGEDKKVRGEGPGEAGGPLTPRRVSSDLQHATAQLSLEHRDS
How it was run: as §1

[7] = target: T4, SPDEF (Homo sapiens, UniProt O95238 1-335)
T4 sequence: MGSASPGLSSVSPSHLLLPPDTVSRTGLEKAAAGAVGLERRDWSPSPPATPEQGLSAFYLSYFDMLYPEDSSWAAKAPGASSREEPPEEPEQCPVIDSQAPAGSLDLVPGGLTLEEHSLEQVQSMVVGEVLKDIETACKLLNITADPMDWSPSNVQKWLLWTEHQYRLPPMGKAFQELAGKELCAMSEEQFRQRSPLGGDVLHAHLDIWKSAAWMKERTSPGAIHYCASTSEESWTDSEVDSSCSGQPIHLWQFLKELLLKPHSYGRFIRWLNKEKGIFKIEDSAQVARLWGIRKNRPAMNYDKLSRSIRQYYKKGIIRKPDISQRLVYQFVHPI
How it was run: as §1

[8] = target: T5, GABPA (Homo sapiens, UniProt Q06546 1-454)
T5 sequence: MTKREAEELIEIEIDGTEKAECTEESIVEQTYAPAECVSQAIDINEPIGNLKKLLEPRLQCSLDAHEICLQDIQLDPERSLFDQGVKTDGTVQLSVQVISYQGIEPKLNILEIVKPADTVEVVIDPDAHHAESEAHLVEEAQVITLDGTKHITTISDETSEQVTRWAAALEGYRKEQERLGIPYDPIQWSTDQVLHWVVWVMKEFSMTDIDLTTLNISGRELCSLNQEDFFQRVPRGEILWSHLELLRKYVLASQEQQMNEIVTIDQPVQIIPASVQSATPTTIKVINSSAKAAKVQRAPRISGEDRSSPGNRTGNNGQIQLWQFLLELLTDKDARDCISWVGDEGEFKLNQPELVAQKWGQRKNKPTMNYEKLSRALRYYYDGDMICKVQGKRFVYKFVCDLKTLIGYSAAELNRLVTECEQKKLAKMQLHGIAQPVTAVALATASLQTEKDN
How it was run: as §1

[9] = target: T6, EHF (Homo sapiens, UniProt Q9NZC4 1-300)
T6 sequence: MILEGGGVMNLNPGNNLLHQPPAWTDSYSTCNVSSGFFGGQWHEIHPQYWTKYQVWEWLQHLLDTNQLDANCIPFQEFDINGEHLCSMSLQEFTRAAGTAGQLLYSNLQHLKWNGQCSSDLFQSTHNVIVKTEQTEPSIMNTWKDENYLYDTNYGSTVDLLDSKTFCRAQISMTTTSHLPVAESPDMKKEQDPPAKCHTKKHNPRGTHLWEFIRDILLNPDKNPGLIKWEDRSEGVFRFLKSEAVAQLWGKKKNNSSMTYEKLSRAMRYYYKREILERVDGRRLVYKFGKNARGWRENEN
How it was run: as §1

[10] = target: SPI1 (Homo sapiens, UniProt P17947 1-270)
How it was run: as §1

[11] = target: SPIB (Homo sapiens, UniProt Q01892 1-262)
How it was run: as §1

[12] = target: ELF4 (Homo sapiens, UniProt Q99607 1-663)
How it was run: as §1

[13] = target: T7, ELF3 (Homo sapiens, UniProt P78545 1-371)
T7 sequence: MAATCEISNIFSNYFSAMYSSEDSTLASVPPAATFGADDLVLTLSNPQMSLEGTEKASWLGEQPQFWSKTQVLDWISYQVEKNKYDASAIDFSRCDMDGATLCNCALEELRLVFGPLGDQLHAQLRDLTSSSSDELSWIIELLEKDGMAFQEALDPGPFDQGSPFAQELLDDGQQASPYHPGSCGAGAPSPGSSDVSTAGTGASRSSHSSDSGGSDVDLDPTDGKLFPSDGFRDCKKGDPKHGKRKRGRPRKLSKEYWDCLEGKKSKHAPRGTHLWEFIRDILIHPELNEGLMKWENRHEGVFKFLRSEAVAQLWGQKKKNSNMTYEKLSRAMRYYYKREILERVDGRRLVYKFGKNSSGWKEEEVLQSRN
How it was run: as §1

[14] = target: T8, ETV3L (Homo sapiens, UniProt Q6ZN32 1-361)
T8 sequence: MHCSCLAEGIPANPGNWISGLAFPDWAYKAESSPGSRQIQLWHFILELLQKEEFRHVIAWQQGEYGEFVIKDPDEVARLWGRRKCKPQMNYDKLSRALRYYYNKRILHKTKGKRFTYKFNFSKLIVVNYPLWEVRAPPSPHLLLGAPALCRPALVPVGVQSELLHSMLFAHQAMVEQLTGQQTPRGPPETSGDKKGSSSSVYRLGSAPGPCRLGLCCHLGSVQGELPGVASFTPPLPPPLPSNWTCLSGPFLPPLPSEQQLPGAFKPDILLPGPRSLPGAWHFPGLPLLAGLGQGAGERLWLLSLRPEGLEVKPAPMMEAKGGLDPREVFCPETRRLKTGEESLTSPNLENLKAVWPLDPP
How it was run: as §1

[15] = target: T9, ETS2 (Homo sapiens, UniProt P15036 1-469)
T9 sequence: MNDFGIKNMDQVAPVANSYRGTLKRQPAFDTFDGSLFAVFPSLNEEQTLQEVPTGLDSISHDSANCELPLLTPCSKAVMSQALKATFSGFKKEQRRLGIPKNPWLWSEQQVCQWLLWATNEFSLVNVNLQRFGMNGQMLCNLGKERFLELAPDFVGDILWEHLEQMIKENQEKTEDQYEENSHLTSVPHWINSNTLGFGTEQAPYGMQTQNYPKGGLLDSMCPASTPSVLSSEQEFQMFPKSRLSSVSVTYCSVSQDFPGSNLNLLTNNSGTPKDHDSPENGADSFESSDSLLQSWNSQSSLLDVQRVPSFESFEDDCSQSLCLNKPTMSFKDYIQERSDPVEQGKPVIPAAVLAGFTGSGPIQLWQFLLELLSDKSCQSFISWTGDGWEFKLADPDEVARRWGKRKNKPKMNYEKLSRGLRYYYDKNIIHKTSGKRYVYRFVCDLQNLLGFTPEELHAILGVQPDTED
How it was run: as §1

[16] = target: T10, ETV3 (Homo sapiens, UniProt P41162-2 1-143)
T10 sequence: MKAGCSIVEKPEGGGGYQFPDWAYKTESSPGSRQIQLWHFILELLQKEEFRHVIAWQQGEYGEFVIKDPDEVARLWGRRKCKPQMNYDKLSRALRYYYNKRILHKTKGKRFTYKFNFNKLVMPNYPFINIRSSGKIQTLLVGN
How it was run: as §1

Sequence of ETV1 (P50549 whole entry): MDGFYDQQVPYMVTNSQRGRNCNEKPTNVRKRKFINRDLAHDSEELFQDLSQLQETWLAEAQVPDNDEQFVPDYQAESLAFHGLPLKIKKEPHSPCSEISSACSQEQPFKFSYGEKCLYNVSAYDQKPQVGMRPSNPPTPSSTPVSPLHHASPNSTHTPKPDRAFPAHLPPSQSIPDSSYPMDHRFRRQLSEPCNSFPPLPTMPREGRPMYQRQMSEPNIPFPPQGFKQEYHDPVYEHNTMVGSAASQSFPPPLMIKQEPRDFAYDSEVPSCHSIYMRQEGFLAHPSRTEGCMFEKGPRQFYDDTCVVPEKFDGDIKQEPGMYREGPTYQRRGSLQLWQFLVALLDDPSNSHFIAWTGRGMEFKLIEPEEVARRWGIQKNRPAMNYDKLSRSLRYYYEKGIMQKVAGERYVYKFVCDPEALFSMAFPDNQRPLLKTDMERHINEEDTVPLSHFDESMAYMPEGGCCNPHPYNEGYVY
Sequence of ETV5 (P41161 whole entry): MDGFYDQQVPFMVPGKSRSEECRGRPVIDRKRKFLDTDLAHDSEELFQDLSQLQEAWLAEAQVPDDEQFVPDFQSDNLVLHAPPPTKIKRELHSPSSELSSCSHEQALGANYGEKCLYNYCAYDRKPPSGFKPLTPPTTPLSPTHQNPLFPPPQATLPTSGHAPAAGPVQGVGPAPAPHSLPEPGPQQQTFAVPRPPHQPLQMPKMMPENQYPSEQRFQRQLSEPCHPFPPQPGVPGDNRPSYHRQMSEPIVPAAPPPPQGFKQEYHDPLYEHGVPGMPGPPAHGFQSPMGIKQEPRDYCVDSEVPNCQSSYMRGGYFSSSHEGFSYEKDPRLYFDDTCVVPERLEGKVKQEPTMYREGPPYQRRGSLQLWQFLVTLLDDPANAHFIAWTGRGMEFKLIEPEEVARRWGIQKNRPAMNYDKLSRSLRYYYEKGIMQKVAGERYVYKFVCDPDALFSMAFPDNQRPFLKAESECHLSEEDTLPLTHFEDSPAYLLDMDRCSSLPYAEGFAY
Sequence of ELF1 (P32519 whole entry): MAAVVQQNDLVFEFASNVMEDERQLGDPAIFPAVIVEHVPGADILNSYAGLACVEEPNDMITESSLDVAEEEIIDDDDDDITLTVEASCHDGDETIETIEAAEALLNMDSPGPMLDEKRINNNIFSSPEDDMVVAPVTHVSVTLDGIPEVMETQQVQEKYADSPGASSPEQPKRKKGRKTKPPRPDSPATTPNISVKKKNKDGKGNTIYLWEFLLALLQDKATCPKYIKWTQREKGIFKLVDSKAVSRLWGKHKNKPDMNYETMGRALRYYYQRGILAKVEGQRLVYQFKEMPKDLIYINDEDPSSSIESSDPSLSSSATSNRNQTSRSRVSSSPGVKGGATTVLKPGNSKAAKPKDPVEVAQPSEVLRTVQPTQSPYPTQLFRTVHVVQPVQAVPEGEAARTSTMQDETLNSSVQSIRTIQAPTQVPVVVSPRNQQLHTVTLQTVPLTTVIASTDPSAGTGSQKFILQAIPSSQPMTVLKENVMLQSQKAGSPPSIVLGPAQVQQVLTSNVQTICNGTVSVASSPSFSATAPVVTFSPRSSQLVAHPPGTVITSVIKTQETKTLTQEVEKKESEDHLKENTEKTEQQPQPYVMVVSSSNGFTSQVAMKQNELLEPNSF
Sequence of ELF4 (Q99607 whole entry): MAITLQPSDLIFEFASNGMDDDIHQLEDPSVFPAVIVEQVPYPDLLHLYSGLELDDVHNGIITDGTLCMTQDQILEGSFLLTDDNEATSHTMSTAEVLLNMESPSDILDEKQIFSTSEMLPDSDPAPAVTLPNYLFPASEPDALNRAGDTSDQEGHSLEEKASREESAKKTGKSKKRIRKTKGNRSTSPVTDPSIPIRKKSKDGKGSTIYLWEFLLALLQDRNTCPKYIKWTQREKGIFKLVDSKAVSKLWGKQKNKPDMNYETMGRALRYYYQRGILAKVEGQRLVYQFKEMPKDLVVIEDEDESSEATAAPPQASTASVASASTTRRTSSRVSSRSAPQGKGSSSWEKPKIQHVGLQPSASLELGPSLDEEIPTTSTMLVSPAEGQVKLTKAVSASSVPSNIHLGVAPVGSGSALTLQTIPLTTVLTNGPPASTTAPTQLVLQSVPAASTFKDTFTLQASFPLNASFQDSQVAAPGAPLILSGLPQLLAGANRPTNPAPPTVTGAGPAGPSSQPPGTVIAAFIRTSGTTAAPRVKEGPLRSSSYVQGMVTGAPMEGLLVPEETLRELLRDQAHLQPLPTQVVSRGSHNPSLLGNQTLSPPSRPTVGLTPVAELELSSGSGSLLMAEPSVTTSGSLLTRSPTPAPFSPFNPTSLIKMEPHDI
Sequence of SPIB (Q01892 whole entry): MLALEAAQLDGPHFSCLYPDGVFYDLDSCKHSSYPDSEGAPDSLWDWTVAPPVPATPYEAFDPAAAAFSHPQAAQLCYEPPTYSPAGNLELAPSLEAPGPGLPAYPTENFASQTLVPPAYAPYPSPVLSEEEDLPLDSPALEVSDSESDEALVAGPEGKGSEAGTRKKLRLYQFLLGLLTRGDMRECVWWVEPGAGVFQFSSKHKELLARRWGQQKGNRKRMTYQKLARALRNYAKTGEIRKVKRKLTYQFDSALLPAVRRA

| Sequence | binding signal [1] | binding signal [2] | binding signal [3] | binding signal [4] | binding signal [5] | binding signal [6] | binding signal [7] | binding signal [8] | binding signal [9] | binding signal [10] | binding signal [11] | binding signal [12] | binding signal [13] | binding signal [14] | binding signal [15] | binding signal [16] |
| --- | --- | --- | --- | --- | --- | --- | --- | --- | --- | --- | --- | --- | --- | --- | --- | --- |
| ACGGTA | 1.03 fold enrichment (6-mer frequency, TF over GST control) | 1.01 fold enrichment (6-mer frequency, TF over GST control) | 1.04 fold enrichment (6-mer frequency, TF over GST control) | 1.02 fold enrichment (6-mer frequency, TF over GST control) | 1.01 fold enrichment (6-mer frequency, TF over GST control) | 1.09 fold enrichment (6-mer frequency, TF over GST control) | 1.05 fold enrichment (6-mer frequency, TF over GST control) | – | – | – | – | – | – | – | – | – |
| TGCAAG | 1.11 fold enrichment (6-mer frequency, TF over GST control) | 1.01 fold enrichment (6-mer frequency, TF over GST control) | 1.07 fold enrichment (6-mer frequency, TF over GST control) | 1.07 fold enrichment (6-mer frequency, TF over GST control) | 1.03 fold enrichment (6-mer frequency, TF over GST control) | 1.01 fold enrichment (6-mer frequency, TF over GST control) | 1.11 fold enrichment (6-mer frequency, TF over GST control) | 1.07 fold enrichment (6-mer frequency, TF over GST control) | 1.02 fold enrichment (6-mer frequency, TF over GST control) | 1 fold enrichment (6-mer frequency, TF over GST control) | 1.04 fold enrichment (6-mer frequency, TF over GST control) | 1.05 fold enrichment (6-mer frequency, TF over GST control) | 1.15 fold enrichment (6-mer frequency, TF over GST control) | 1.11 fold enrichment (6-mer frequency, TF over GST control) | 1.12 fold enrichment (6-mer frequency, TF over GST control) | 1.07 fold enrichment (6-mer frequency, TF over GST control) |
